Reference: ChEMBL document CHEMBL3988442, “University of Dundee, Small-Polar-MMV Screening Library” (2021)
In all, about 53,000 compounds went through this assay and about 900 (1.7%) showed an effect of 50% or more. Shown is part of a subset that was picked to be rich in strong results.

tested on: Mycobacterium tuberculosis; assay: Cornell - Phenotypic assay to identify agents that inhibit growth of Mycobacterium tuberculosis; type: functional; design: scale not given: direction of the effect not stated beside the values; settings: 10 mM as filed; unlikely as a test dose

In order of falling “Percent Effect” value:
1. Cl.Cl.Clc1cccc(C[C@@H]2NCCC[C@@H]2Nc2cccc(Cl)c2)c1  108.9%
2. Cl.Clc1cccc(N[C@H]2CCCN[C@H]2Cc2ccccc2)c1  107%
3. CNC(C)Cc1ccccc1Sc1ccc(O)cc1.Cl (stereo unspecified)  105.4%
4. N#Cc1ncn(CCC(=O)Nc2ccc(Cl)cc2F)n1  105.4%
5. N#Cc1ncn(CC(=O)Nc2cc(Cl)ccc2F)n1  104.7%
6. CC(N)Cc1ccccc1Sc1ccc(O)cc1.CC(N)Cc1ccccc1Sc1ccc(O)cc1.O=C(O)C(=O)O (stereo unspecified)  102.6%
7. CN(C)S(=O)(=O)N1CCCCCC1c1cc(-c2ccc(F)cc2)no1 (stereo unspecified)  73.32%
8. N#Cc1ncn(CCC(=O)Nc2cccc(Cl)c2)n1  68.3%
9. Cn1nc(CN2CCCN(C3CCCC3)CC2)c2c(Cl)cccc21  60.03%
10. O=C(CCN1CCCC1)N1CC[C@@H](c2ccc3ccccc3c2)[C@H](O)C1  59.79%
11. N#Cc1ncn(CCC(=O)Nc2c(Cl)cccc2Cl)n1  58.03%
12. Cc1cc(NC2CCCN(Cc3ccc(F)cc3)C2)n2nc(C)cc2n1 (stereo unspecified)  55.74%
13. Cl.Cl.Clc1cccc(C[C@@H]2NCCC[C@@H]2Nc2ccccc2)c1  55.37%
14. Cc1ccc(NS(=O)(=O)c2cnn(-c3ccccc3)c2)c(C(=O)O)c1  55.25%
15. COc1ccc(NC(=O)N2CCC(c3noc(C)n3)CC2)cc1C  55.08%
16. CN(C)CCN(C)c1ccc(-c2nc(COc3ccccc3)no2)cn1  54.95%
17. Cn1cc(CN2CCc3nc4ccccc4c(=O)n3CC2)cn1  52.34%
18. Cc1c(CN2CCc3nc4sccc4c(=O)n3CC2)cnn1C.Cl  51.95%
19. Cc1nn(C)cc1CN1CCc2nc3sccc3c(=O)n2CC1  50.52%
20. CCn1cncc1CN1CCc2nc3sccc3c(=O)n2CC1  47.13%
21. N#Cc1ncn(CCC(=O)Nc2cc(Cl)ccc2Cl)n1  44.53%
22. O=C(O)C(F)(F)F.O=C(O)C(F)(F)F.O=C(O)C(F)(F)F.c1cnc(NC[C@H]2OC[C@@H]3CCN(Cc4cccnc4)C[C@@H]32)nc1  43.57%
23. Cl.Cn1cncc1CN1CCc2nc3sccc3c(=O)n2CC1  43.45%
24. N#Cc1ncn(CC(=O)Cc2c(F)cccc2Cl)n1  41.98%
25. O=C(c1cccc(-n2cnnc2)c1)N1C[C@@H](O)[C@H](N2CCOCC2)C1  40.33%
26. Cc1cc(NC2CCN(c3ccc(F)cc3)CC2)n2nc(C)cc2n1  39.2%
27. O=C(C[S+]([O-])Cc1cccc(Cl)c1)NC1CCCC1 (stereo unspecified)  37.46%
28. CCOC(=O)[C@H]1CNC[C@H]1C(=O)OCC.Cl  36.02%
29. N#Cc1ncn(CCC(=O)Nc2ccc(F)c(F)c2)n1  34.8%
30. Cc1nnc(C2CCN(C(=O)c3ccc(-n4cccc4)cc3)CC2)s1  34.12%
31. Clc1ccc(COCC2CCN(Cc3ccccn3)CC2)cc1.O=C(O)C(=O)O  33.78%
32. COC(=O)c1ccc(Cn2cnc(C#N)n2)cc1  33.09%
33. N#Cc1ncn(CCC(=O)Nc2ccccc2F)n1  26.46%
34. COc1ccccc1NC(=O)c1cnc(C2CCN(C(C)=O)C2)nc1C (stereo unspecified)  26.28%
35. CCCN(CCC)c1ncc(S(=O)(=O)c2ccc(OC)cc2)c(N)n1  26.01%
36. O=c1c2ccccc2nc2n1CCN(Cc1cccs1)CC2  20.89%
37. Fc1ccc(Sc2ccccc2CNC2=NCCN2)cc1.I  18.51%
38. Cc1cccc(-c2nc(CN3CC(n4nc(C)cc4C)C3)no2)c1  18.28%
39. CN(Cc1ccsc1)C(=O)Cn1c(CS(C)(=O)=O)nc2ccccc21  17.82%
40. CN(C)CCNc1ccc(-c2nc(COc3ccccc3)no2)cn1  16.69%
41. COc1cccc(CN2CCCC(Cn3nc(C)nc3C)C2)c1 (stereo unspecified)  16.57%
42. COc1ccc(NC(=O)N2CCC(c3nnc[nH]3)CC2)cc1C  16.56%
43. COc1ccc(-c2cc(C3CCCCCN3S(=O)(=O)N(C)C)on2)cc1 (stereo unspecified)  15.93%
44. CN(Cc1c(F)cccc1Cl)C(=O)Cn1cnc(C#N)n1  14.48%
45. CCOc1cc(C(=O)N2CCCC(c3noc(C)n3)C2)ccc1OC (stereo unspecified)  13.87%
46. CC(N)Cc1ccccc1Sc1ccccc1.O=C(O)/C=C\C(=O)O (stereo unspecified)  13.46%
47. CC(C(=O)Nc1ccccc1Sc1ccccc1)S(C)(=O)=O (stereo unspecified)  13.38%
48. Cc1cccc(=O)n1CCC(=O)N1CC[C@@](O)(C2CCC2)[C@H](C)C1  13.12%
49. O=C(CC1CCCC1)N1CCC(c2noc(-c3ccccn3)n2)CC1  12.79%
50. Cl.c1ccc(CCNc2cccc(C3CCCNC3)n2)cc1 (stereo unspecified)  12.44%
51. CC(CS(C)(=O)=O)N(C)C(=O)NCCCc1ccc(Cl)cc1 (stereo unspecified)  12.33%
52. C=C(C)COc1ccccc1C(=O)NCc1nc(C)cc(=O)[nH]1  11.83%
53. NCc1ccccc1Sc1ccc(O)cc1.O=C(O)/C=C\C(=O)O  11.62%
54. OCCOc1cc(F)ccc1NCc1ccc(F)c(F)c1  11.25%
55. O=C(NCCc1cccc(Cl)c1)C1CCOCC1  10.9%
56. CCc1cccc(OCCN(C)C(=O)c2ccccc2NCC(=O)O)c1  10.74%
57. CN1C(=O)C2(CC(=O)Nc3[nH]ncc32)c2ccc(F)cc21 (stereo unspecified)  10.37%
58. O=C1NC2(CCc3ccccc31)CCN(C(=O)c1ccncc1)C2 (stereo unspecified)  9.772%
59. Cc1ccc(-n2cc(S(=O)(=O)Nc3cccc(C(=O)O)c3C)cn2)cc1  9.419%
60. CS(=O)(=O)N1CCCCCC1c1cc(-c2ccc(F)cc2)no1 (stereo unspecified)  7%
61. COc1cc2ncn(Cc3ncc[nH]3)c(=O)c2cc1OC  6.69%
62. CNc1cccc(C2CN(C(=O)c3c[nH]cn3)CCO2)n1 (stereo unspecified)  6.6%
63. O=C(CCN1CCCO1)N1CC[C@@H](c2ccc3ccccc3c2)[C@H](O)C1  5.243%
64. CCSc1ncccc1C(=O)NCc1ccc(N(C)C)cc1  4.638%
65. O=C(Cc1cccnc1)N1CC(Cc2nccc3cc[nH]c23)C1  4.598%
66. O=S1(=O)CCC(S(=O)(=O)c2cccc(S(=O)(=O)N3CCCC3)c2)C1 (stereo unspecified)  4.254%
67. O=C(O)Cn1nc(-c2ccccc2F)ccc1=O  3.999%
68. N#Cc1ncn(Cc2c(F)cccc2Cl)n1  3.788%
69. COCc1noc(-c2ccc(N(C)Cc3ncccc3C)nc2)n1  3.239%
70. CN(Cc1ccco1)[C@@H]1CN(Cc2cccs2)C[C@@H]2CCCO[C@@H]21.O=C(O)C(F)(F)F.O=C(O)C(F)(F)F  3.22%
71. O=C(Cc1cccc(Cl)c1)N[C@@H]1CCNC[C@H]1O  2.906%
72. COc1ccc(N2CCN(C(=O)C3CN(C)C(=O)N3)CC2(C)C)cc1 (stereo unspecified)  2.102%
73. O=C(CCc1cccs1)N1CCCC1c1noc(C2CC2)n1 (stereo unspecified)  -0.7961%
74. O=C(CCn1cccn1)N1CC[C@@H](c2ccc3ccccc3c2)[C@H](O)C1  -1.48%
75. CNC(=O)N1CCc2nc(C(=O)NCc3cccc(OC)c3)sc2CC1  -3.356%
76. Cc1noc(C)c1C(=O)N1CCCC1(C)C(=O)NC1CCCC1 (stereo unspecified)  -3.819%
77. Cc1ccc(NC2CCN(C(=O)Cc3cccs3)CC2)nn1  -3.843%
78. CCOc1ccc(Cl)cc1C1CCCN1.Cl (stereo unspecified)  -3.998%
79. CC(C)N1CCO[C@H]2CN(Cc3cc[nH]n3)C[C@H]21.O=C(O)C(F)(F)F.O=C(O)C(F)(F)F  -4.182%
80. Cn1nc(CN2CCCCC(N)C2)c2c(Cl)cccc21 (stereo unspecified)  -4.365%
81. CCOCC(=O)N1CCCn2c(nnc2Cn2cccc2)C1  -5.462%
82. Cc1ccc(S(=O)(=O)NC2=NCN(CCc3cccs3)CN2)cc1  -5.965%
83. Cc1cc(N[C@H]2CCCN(Cc3ccccc3)C2)n2nc(C)cc2n1  -6.549%
84. CN1CCCC(c2cccc(CCC(N)=O)n2)C1 (stereo unspecified)  -6.826%
85. O=C(c1ccncc1F)N1CCc2ncnc(-c3ccncc3)c2CC1  -7.007%
86. O=C1NCCCc2[nH]c(Cc3cccc(Cl)c3)nc21  -7.355%
87. O=C1CCNc2cc3c(cc2CN1CC1CC1)OCO3  -9.17%
88. Cn1cc(CN2CCc3nc4sccc4c(=O)n3CC2)cn1  -10.08%
89. CCOCc1cnc2n1CCN(C(=O)c1cccc3c1OCCO3)C2C (stereo unspecified)  -10.91%
90. Cn1ncc(Cl)c1C(=O)N1CCc2nc3sccc3c(=O)n2CC1  -13.36%
91. CN(Cc1cnccn1)S(=O)(=O)c1ccc(C(F)(F)F)nc1  -14.08%
92. O=C(CC1COCCN1)N1CCC(N2CCc3ccccc3C2)CC1 (stereo unspecified)  -14.32%
93. Cc1ccc(-c2cc(CS(=O)(=O)NC3CCCNC3=O)on2)cc1 (stereo unspecified)  -20.71%
94. C[C@@H]1CN(C2CCN(Cc3nn(C)c4cccc(Cl)c34)CC2)C[C@H](C)O1  -20.95%
95. CCN(CCCNC(=O)Nc1ccccc1C(C)C)S(C)(=O)=O  -25.97%
96. Cc1ccc(NS(=O)(=O)c2cnn(Cc3ccccc3)c2)c(C(=O)O)c1  -25.98%
97. CC[C@H]1CN(C(=O)c2cccc(-n3cnnc3)n2)CC[C@@]1(C)O  -27.2%
98. N#Cc1ncn(CCS(=O)(=O)c2ccc(Cl)cc2)n1  -29.79%
99. CCn1cnnc1C1CCN(C(=O)c2cccc(C)c2C)CC1  -30.53%
100. NS(=O)(=O)c1ccc(N2CCN(CCCc3cn[nH]c3)CC2)cc1  -32.06%
101. Cc1cc2c(=O)n3c(nc2s1)CCN(Cc1cnn(C)c1C)CC3.Cl  -41.11%
